Most compounds without a hit are left out; they make up all but 2.2% or so of the library.
Mito fusion yeast: mitochondrial division inhibition or fusion activation; Potency, µM (highest dose often 46.1 µM), without a hit: at the top dose growth rescue (activation), usual class: activators; AID 485298; actives 0.23% (n = 320,000); S. cerevisiae fusion-defective mutant growth rescue, CellTiterGlo 48 h; also: % of control where 0% means no effect; nearly all actives have a fitted effect of over 45% in size
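Read-out: ATP-based luminescence (CellTiterGlo, 10 min ambient) reporting growth of fusion-defective ts yeast after 48 hours at 37C on glycerol/ethanol YPEG medium in the presence of compound.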
TDP43 rescue: TDP-43 toxicity inhibition in yeast | TDP-43 expressing yeast growth rescue, BacTiter-Glo, 24 h | Potency, µM (doses to about 46.1 µM), for the others: top-dose growth rescue (activation), actives largely listed as activators | actives 1.8% (n = 410,000) | AID 652104; also: % of control where 0% means no effect; nearly all actives have a fitted effect of over 50% in size
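Yeast cells expressing TDP-43 under galactose induction are exposed to compounds for 24 hr at 30 deg C. BacTiter-Glo luminescence measures growth, so protective compounds score as activators.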
aSyn yeast inh: inhibitors of alpha-synuclein toxicity in yeast. Yeast expressing alpha-synuclein, growth rescue, BacTiter-Glo, 24 h. actives 0.14% (n = 370,000). Potency, µM (doses to about 46.1 µM), inactives show at the top dose growth rescue (activation), most hits filed as activators; also: % of control where 0% means no effect; nearly all actives have a fitted effect of over 65% in size
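Galactose-induced alpha-syn yeast (OD600=0.02, raffinose-pregrown) + pinned cpd, 24 hr, 30 deg C; growth by BacTiter-Glo luminescence. Growth restoration scores as activation.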
FUS yeast rescue: FUS proteinopathy suppression in yeast. AID 1347120. S. cerevisiae FUS-expressing, growth rescue, OD600, 24 h. Potency, µM (top dose mostly 76.6 µM), most hits filed as activators. actives 0.24% (n = 390,000);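 also: plate controls were DMSO vehicle for no effect and reference control for full effect; nearly all actives have a fitted effect of over 55% in size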
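Yeast expressing FUS under galactose induction, OD 0.005 in 2% galactose medium; compounds in a dilution series, 24 h at 30C. Growth rescue by absorbance at 600 nm; CP55940 positive control, DMSO negative.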
Abeta rescue: restores growth of yeast expressing A-beta42 peptide; yeast expressing A-beta42, growth rescue, OD600, 48 h; response scale: 0% DMSO, 100% iron-clioquinol control; Potency, µM (highest dose often 46.1 µM), usual class: activators; actives 0.063% (n = 410,000); AID 1347071; also: nearly all actives have a fitted effect of over 55% in size
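Yeast A-beta toxicity model in growth medium with pinned compounds, 48 h at 30 C; growth read as absorbance at 600 nm. Normalized to FeCl3/clioquinol equimolar mix (positive) and DMSO (negative).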
* = called active by the depositor; i = inactive; ? = inconclusive; . = no result shown; ! = a repeat was not active; [ ] = dose if it differs, or a comment. Calls follow the shape of the dose curve; as a rule, active = well fitted curve in the direction sought with a large enough effect; inconclusive = small, poorly fitted or top-dose-only effect, or another doubt; inactive = no such curve, though single readings can be large; an effect the other way counts as inactive or inconclusive. Potency is read from the fitted curve at half-maximal effect.

SMILES	Mito fusion yeast	TDP43 rescue	aSyn yeast inh	FUS yeast rescue	Abeta rescue
CCOc1ccc(NC(=O)c2cnn3c2NC(c2cccc(OC)c2)=CC3c2ccccc2)cc1 (stereo unspecified)	.	3.1%[9.22 µM]	.	i	i
O=C(NCC(c1ccccc1)c1ccccc1)[C@H](Cc1ccccc1)NC1(C(=O)NC2CCCCC2)CCCCCC1	.	.	.	i	.
Cc1ccc(-c2nnc(-c3cccnc3)o2)cc1	0.6%	5.2%	-1.4%	i	i
O=C(CNC(=O)C(c1ccccc1)c1ccccc1)OCC(=O)c1cccc2ccccc12	.	.	-5.0%	.	.
O=C(NC1=NCCS1)c1cc(-c2cccc(Br)c2)nc2ccccc12	22.9%	22.4µM*	-23.8%	.	i
O=C(Cc1ccc(Br)cc1)NO	.	.	-1.6%	.	.
O=S(=O)(c1cccs1)N1CCN(c2nc(-c3cccs3)nc3ccccc23)CC1	.	.	1.3%	.	.
COc1cccc([C@@H]2NC(=O)C/C=C/[C@H](C)[C@H](c3cccc(OC)c3)NC(=O)C/C=C/[C@@H]2C)c1	.	.	.	i	.
O=c1c2cccnc2n(Cc2ccc(Cl)cc2)c(=O)n1Cc1ccc(F)cc1	.	17.7%	.	i	i
C/C(=C\C(=S)Nc1ccccc1)Nc1ccc2ccccc2c1	1.0%	12.6µM*	-1.8%	i	i
CC(=O)[C@H]1CC[C@H]2[C@@H]3CC=C4C[C@@H](O)CC[C@]4(C)[C@H]3CC[C@]12C	-4.3%	-3.9%	11.5%	i	i
CC(C)CCn1c(/C=C/c2ccccc2)nc2ccccc21	.	14.1µM*	.	i	i
CC(=O)Nc1ccc(-c2ccnc3c2CC(C(=O)Nc2cccc(Oc4ccccc4)c2)O3)cc1 (stereo unspecified)	.	?	13.4%	11.2µM*	i
Nc1n[nH]c(N)c1N=Nc1ccc(Cl)cc1	-3.2%	7.4%	-2.1%	.	i
COc1ccc([N+](=O)[O-])cc1NCc1cccc([N+](=O)[O-])c1	?	11.2µM*	-1.7%	i	i
CC(C)(C)NC(=O)C(c1cc2ccccc2o1)n1c(=O)c(-c2cc3ccccc3[nH]2)nc2ccccc21 (stereo unspecified)	.	12.0%	8.91µM*	?	?
OCc1ccc(-c2nn(Cc3ccccc3)c3ccccc23)o1	20.6µM*!	3.9%	3.98µM*	i	i
O=C(/C=C/c1ccccc1[N+](=O)[O-])OCC(=O)c1ccccc1	-6.1%	20µM*	10.1%	i	i
COc1ccc(Cl)cc1NC(=O)COC(=O)Cc1cccs1	0.6%	10µM*	6.9%	i	i
CCN(c1ccccc1)c1nnc(NC(=O)Nc2ccc(Br)cc2F)s1	.	6.9%	.	i	i
COc1ccc(C(=O)N=c2nc(-c3ccccc3)n(-c3ccccc3)s2)cc1	.	.	20.5%	.	.
NC(=S)N/N=C/c1ccc(-c2ccc(Cl)c(Cl)c2)o1	12.5%	20µM*	21.1%	i	i
CCc1cc(Cn2nc(-c3ccccc3)cc2C(=O)NCc2cccs2)on1	12.6µM*	0.9%	2.0%	i	i
CCN(CCN(C)Cl)/[N+]([O-])=N/Oc1ccc([N+](=O)[O-])cc1[N+](=O)[O-]	.	.	-24.6%	.	.
COc1ccc(-c2cc(C(F)(F)F)nc(S(C)(=O)=O)n2)cc1	10.2%	12.6µM*	7.5%	i	i
SMILES	Mito fusion yeast	TDP43 rescue	aSyn yeast inh	FUS yeast rescue	Abeta rescue
O=C(O)CCc1nc(-c2ccccc2)c(-c2ccccc2)o1	16.4µM*!	.	-55.6%	.	.
CCC(=O)N1CCc2cc(Br)cc(S(=O)(=O)N3CCCC(C(=O)Nc4ccc(C(C)C)cc4)C3)c21 (stereo unspecified)	.	-7.9%	.	8.91µM*	i
C[C@@H]1C(c2ccccc2)=NN(c2ccc(Br)cc2)[C@H]1C(=O)N1CCOC1=O	.	?	20µM*	i	i
Cc1ccc2ccc(C(Nc3ccccc3)c3ccc(C(C)C)cc3)c(O)c2n1 (stereo unspecified)	.	?	11.2µM*	i	?
CCC(C)Cn1c(/C=C/c2ccccc2)nc2ccccc21 (stereo unspecified)	.	14.1µM*	.	i	i
COc1ccc(OCC(=O)NC2CC(=O)N(c3ccc4c(c3)OCCO4)C2)cc1 (stereo unspecified)	.	19.6%	.	?	i
C=CCN1C(=O)[C@@H](CC(=O)N2CCN(C(=O)OCC)CC2)[C@]2(C(=O)OC)CCCCC=C12	.	.	.	i	.
CCCCNc1nc(N(C)c2ccccc2)nc(-n2ccnc2)n1	-1.3%	14.1µM*	28.4%	i	i
Nc1ccc(-c2nc3ncccc3o2)c(Cl)c1	0.1%	-3.4%	14.1µM*	i	i
CCc1ccccc1NC(=O)Cn1c(=O)n(Cc2ccc(OC)cc2)c(=O)c2oc3ccccc3c21	.	-6.4%	.	i	i
Cc1cccc(N(C)S(=O)(=O)c2nnc(NC(=O)C(C)(C)C)s2)c1	.	12.1%	.	i	i
O=c1c2ccccc2nc(/C=C/c2ccc(Br)cc2)n1CCCO	?	?	-1.7%	i	i
COc1ccc2c(c1)NC(=O)CC(c1ccccc1)=N2	-4.3%	14.1µM*	-8.4%	i	i
COc1ccc(C=NNC(=O)NN=Cc2ccc(OC)c(OC)c2)cc1OC	.	-14.1%	-3.4%	i	i
Cc1[nH]c2ccccc2c1C(=O)COC(=O)c1ccccc1SCC(=O)N1CCCC1	.	.	-2.5%	.	.
Cc1cc(C)c(C(CC(=O)c2cccs2)C(C#N)C#N)c(C)c1 (stereo unspecified)	28.1%	12.6µM*	1.4%	i	i
Cc1ccc(-c2nnc(NC(=O)c3ccco3)s2)cc1	13.1%	-17.7%	-2.4%	i	i
CCc1nc(N2CCN(C(=O)c3ccccc3)CC2)c(C#N)c2c1COC(C)(C)C2	5.2%	20µM*	8.4%	i	i
CC(OC(=O)c1ccccc1O)C(=O)Nc1ccc(Cl)cn1 (stereo unspecified)	1.0%	8.4%	0.5%	i	i
COc1cc(NC(=O)CSc2nc3nc(C)c(Cc4ccccc4)c(C)n3n2)cc(OC)c1OC	.	24.6%	.	i	i
CCc1c(C)c(C#N)c2nc3ccccc3n2c1NC	-34.9%	-7.9%	-0.6%	i	i
CCCC(c1nnnn1C(C)(C)C)N1CCN(Cc2ccccc2OC)CC1 (stereo unspecified)	18.6%	-17.2%	-1.8%	i	i
COc1ccc(C(=O)NNC(=S)NC(=O)c2ccco2)cc1	-23.5%	?	-19.6%	i	i
Cc1cc(Nc2ncc(Cl)cc2Cl)n(-c2ccccc2)n1	1.0%	7.08µM*	-27.4%	i	i
CC(=O)NCCNc1nc2cc(-c3ccccc3CO)sc2c(=O)n1C	.	35.5µM*	?	i	i
CCOC(=O)N1CCN(C(=O)c2ccc3nc(-c4ccccc4)c(-c4ccccc4)nc3c2)CC1	?	17.8µM*	3.7%	?	i

Assay outcomes from PubChem.
